# According to ChEMBL document CHEMBL4513135, “CO-ADD screening of IQOG CSIS (Spain) compounds”:
# Entries with a potency or affinity are not part of this list.
# Tested on: Klebsiella pneumoniae
# Conditions: Concentration 32 ug.mL-1; ASSAY_TEST Inhibition of Bacterial Growth; detection method Absorption (OD600); MEDIA CAMHB; plate type 384well; NBS; CORNING #3640; time 18 hr
row,Compound,Inhibition [%]
1,Cc1ccc(C(O)SNNc2nc(C)nc3c2c(C)nn3-c2ccccc2)cc1 (stereo not given),11.05
2,C#CCN(C)Cc1cc2cc(O)ccc2n1C.Cl,13.12
3,CN(N=O)C(=O)NC1(C(=O)O)CC1c1ccccc1 (stereo not given),23.72
4,Cn1c(CNNC(=O)c2ccco2)cc2ccccc21,-22.42
5,Nc1c2c(nc3c1c1ccccc1n3Cc1ccccc1)CCCC2,9.09
6,Cc1nn(-c2ccccc2)c2ncn3nc(-c4ccccc4)nc3c12,14.39
7,C=C1CN(C)c2ncc(C#N)c(=N)n21,0.03
8,CCOC(=O)c1c(C)nc2nc3c(c(N)c2c1-c1ccccc1OC)CCCCC3,0.86
9,C#CCNc1nc(NCC#C)c(C#N)cc1C#N,-4.98
10,C#CCN(C)c1nc(NCCCC2CCN(Cc3ccccc3)CC2)c(C#N)cc1C#N,-7.79
11,COc1ccc(C2C(C#N)=C(N)Oc3c2ccc2ccccc32)cc1 (stereo not given),9.52
12,N#Cc1c(-c2ccccc2)c2c(ccc3ccccc32)oc1=O,13.16
13,C#CCN(C)c1nc(N(C)CC#C)c(C#N)cc1C#N,11.71
14,c1ccc(Cn2ccc3ccccc32)cc1,13.32
15,N#CC1=C(Cl)Oc2c(ccc3ccccc23)C1c1ccccc1 (stereo not given),10.59
16,COc1ccc(-c2cc(-c3cc4c(C)cc(C)cc4nc3Cl)cc(=O)[nH]2)cc1,4.51
17,O=C(COc1ccc2ccccc2c1)NNCc1c[nH]c2ccccc12,9.52
18,N#Cc1c(N)nc(NCCCCC2CCN(Cc3ccccc3)CC2)c(C#N)c1-c1ccccc1,9.09
19,CCOC(=O)c1cc2cc(OC(=O)Oc3ccc([N+](=O)[O-])cc3)ccc2[nH]1,0.96
20,N#Cc1c(N)nc(S)c(C#N)c1-c1ccccc1,24.85

row,Compound,Inhibition [%]
1,COc1ccccc1C1c2ccc3ccccc3c2OC(=NBr)C1(Br)C#N (stereo not given),11.44
2,Cc1ccc(C=C2N=C(c3ccccc3)OC2=O)cc1,9.43
3,CC#CCN(C)Cc1cc2cc(OCc3ccccc3)ccc2n1C.O=C(O)C(=O)O,22.38
4,CC(=O)CCc1c[nH]c2ccccc12,20.76
5,Cn1c(C(=O)N2CCOCC2)cc2cc(OCCCC3CCN(Cc4ccccc4)CC3)ccc21,2.68
6,CCOc1nc(N)c(C#N)c(-c2ccccc2)c1C#N,4.68
7,COc1ccc(C2c3c(nc4c(c3N)CCCC4)Oc3ccc4ccccc4c32)cc1 (stereo not given),8.01
8,C#CCNc1ncccn1,20.12
9,COc1ccc2cc(C3C(C(C)=O)=C(C)Oc4nc5c(c(N)c43)CCCCC5)c(Cl)nc2c1 (stereo not given),0.78
10,Cc1ccc(/C=C(\C#N)C(=O)c2ccccc2)cc1,11.17
11,N#Cc1cc2c(N)c3c(nc2nc1N1CCCCC1)CCCC3,18.01
12,CNCc1cc2cc(OCc3ccccc3)ccc2n1C.Cl,14.91
13,O=C1C=C(Nc2ccccc2)C(=O)N1c1ccccc1,6.46
14,COC1=C(C#N)CCC(=O)N1,12.74
15,Cc1ccc(C2c3ccc4ccccc4c3Oc3nc4c(c(N)c32)CCCC4)cc1.Cl (stereo not given),-14.84
16,O=C(O)/C(=C\c1ccccc1)NC(=O)c1ccccc1,17.85
17,C#CCN(C)Cc1cc2cc(OCCCC3CCN(C(=O)OC(C)(C)C)CC3)ccc2n1C,-9.9
18,CCOC(=O)c1c(C)[nH]c2ccc(OC)cc12,6.33
19,OCc1c(-c2ccc(Br)cc2)nc2ccccn12,16.84
20,Cc1nc(NO)c2c(C)nn(-c3ccccc3)c2n1,17.6

# Tested on: Candida albicans
# Conditions: 32 ug/mL
row,Compound,Inhibition [%]
1,Cc1ccc(C(O)SNNc2nc(C)nc3c2c(C)nn3-c2ccccc2)cc1 (stereo not given),-0.04
2,C#CCN(C)Cc1cc2cc(O)ccc2n1C.Cl,2.77
3,CN(N=O)C(=O)NC1(C(=O)O)CC1c1ccccc1 (stereo not given),1.7
4,Cn1c(CNNC(=O)c2ccco2)cc2ccccc21,1.4
5,Nc1c2c(nc3c1c1ccccc1n3Cc1ccccc1)CCCC2,1.09
6,Cc1nn(-c2ccccc2)c2ncn3nc(-c4ccccc4)nc3c12,1.63
7,C=C1CN(C)c2ncc(C#N)c(=N)n21,0.69
8,CCOC(=O)c1c(C)nc2nc3c(c(N)c2c1-c1ccccc1OC)CCCCC3,-0.21
9,C#CCNc1nc(NCC#C)c(C#N)cc1C#N,3.76
10,C#CCN(C)c1nc(NCCCC2CCN(Cc3ccccc3)CC2)c(C#N)cc1C#N,3.51
11,COc1ccc(C2C(C#N)=C(N)Oc3c2ccc2ccccc32)cc1 (stereo not given),1.55
12,N#Cc1c(-c2ccccc2)c2c(ccc3ccccc32)oc1=O,0.36
13,C#CCN(C)c1nc(N(C)CC#C)c(C#N)cc1C#N,2.14
14,c1ccc(Cn2ccc3ccccc32)cc1,4.28
15,N#CC1=C(Cl)Oc2c(ccc3ccccc23)C1c1ccccc1 (stereo not given),4.15
16,COc1ccc(-c2cc(-c3cc4c(C)cc(C)cc4nc3Cl)cc(=O)[nH]2)cc1,1.74
17,O=C(COc1ccc2ccccc2c1)NNCc1c[nH]c2ccccc12,3.01
18,N#Cc1c(N)nc(NCCCCC2CCN(Cc3ccccc3)CC2)c(C#N)c1-c1ccccc1,2.22
19,CCOC(=O)c1cc2cc(OC(=O)Oc3ccc([N+](=O)[O-])cc3)ccc2[nH]1,0.86
20,N#Cc1c(N)nc(S)c(C#N)c1-c1ccccc1,0.7

row,Compound,Inhibition [%]
1,COc1ccccc1C1c2ccc3ccccc3c2OC(=NBr)C1(Br)C#N (stereo not given),0.7
2,Cc1ccc(C=C2N=C(c3ccccc3)OC2=O)cc1,-0.14
3,CC#CCN(C)Cc1cc2cc(OCc3ccccc3)ccc2n1C.O=C(O)C(=O)O,3.08
4,CC(=O)CCc1c[nH]c2ccccc12,1.89
5,Cn1c(C(=O)N2CCOCC2)cc2cc(OCCCC3CCN(Cc4ccccc4)CC3)ccc21,1.38
6,CCOc1nc(N)c(C#N)c(-c2ccccc2)c1C#N,1.61
7,COc1ccc(C2c3c(nc4c(c3N)CCCC4)Oc3ccc4ccccc4c32)cc1 (stereo not given),0.67
8,C#CCNc1ncccn1,2.79
9,COc1ccc2cc(C3C(C(C)=O)=C(C)Oc4nc5c(c(N)c43)CCCCC5)c(Cl)nc2c1 (stereo not given),3.71
10,Cc1ccc(/C=C(\C#N)C(=O)c2ccccc2)cc1,1.76
11,N#Cc1cc2c(N)c3c(nc2nc1N1CCCCC1)CCCC3,1.35
12,CNCc1cc2cc(OCc3ccccc3)ccc2n1C.Cl,-0.02
13,O=C1C=C(Nc2ccccc2)C(=O)N1c1ccccc1,-0.48
14,COC1=C(C#N)CCC(=O)N1,0.89
15,Cc1ccc(C2c3ccc4ccccc4c3Oc3nc4c(c(N)c32)CCCC4)cc1.Cl (stereo not given),5.49
16,O=C(O)/C(=C\c1ccccc1)NC(=O)c1ccccc1,1.39
17,C#CCN(C)Cc1cc2cc(OCCCC3CCN(C(=O)OC(C)(C)C)CC3)ccc2n1C,1.82
18,CCOC(=O)c1c(C)[nH]c2ccc(OC)cc12,1.53
19,OCc1c(-c2ccc(Br)cc2)nc2ccccn12,4.83
20,Cc1nc(NO)c2c(C)nn(-c3ccccc3)c2n1,0.21
